Measurements as given in PubChem BioAssay (NCI).
Where “and” joins values, the source holds several entries; their conditions need not be identical. Equal entries are not always repeated. Compounds without any hit were thinned out: in the full panel of roughly 83,000, 20% have a hit.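 Treatment: one concentration, 48 hours, 96-well format. Scoring: percent growth, with anything below 10 considered active.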 Calls of active or inactive are those of the source.

These compounds were tested on MDA-MB-468 breast (assay: NCI-60 one-dose screen, 48 h (100 = growth as untreated, 0 = no growth, -100 = all killed)). Details: 10 µM unless noted.

Q: With `CCOC(=O)C1C(=O)C=C(c2ccc(OC)cc2)CC1c1sc(N(C)Cc2ccccc2)nc1Cl` (stereo not given) as the compound, how does the growth read?
A: The growth was 58.3% (inactive).

Q: Which growth does the source give for `C(#CCN1CCOCC1)CCCN1CCOCC1` here?
A: Its growth is 93.6% (inactive) and 110% (inactive).

Q: For `COc1cc2c(cc1OC)C(=O)/C(=C/c1cc(-c3ccc4c(c3)OCO4)n[nH]1)C2`, which growth is on record?
A: Its growth is -26.4% (active).

Q: For `Cc1cccc[n+]1CCC[n+]1ccccc1C`, which growth is on record?
A: The growth was 103% (inactive).

Q: For `O=C(NS(=O)(=O)c1ccccc1)n1cc(-c2ccncc2)c(-c2ccc(Cl)c(O)c2)n1`, which growth is on record?
A: Its growth is 96.5% (inactive).

Q: How did the growth turn out when `CCCOC(=O)C1(O)CCCC1` was run?
A: Its growth is 97.1% (inactive).

Q: Which growth does the source give for `Oc1ccc(CSc2nnc(-c3ccncc3)n2-c2ccccc2)c2cccnc12` here?
A: Its growth is 14.2% (inactive).

Q: How did the growth turn out when `CC/C=C1/C(=O)C=C[C@@H]1C/C=C\CCCC(=O)O` was run?
A: Its growth is 73.5% (inactive).

Q: For `Cc1cc(C)c2nc(Nc3nc(C)c(C)c(=O)[nH]3)nc(C)c2c1`, which growth is on record?
A: Its growth is -35.8% (active).

Q: How did the growth turn out when `CCN(CC)c1ccc(/C=N/NC(=O)c2ccc(S(C)(=O)=O)cc2)c(O)c1` was run?
A: Its growth is 1.2% (active).

Q: With `NC1=C(Cl)C(=O)c2ccc(S(N)(=O)=O)cc2C1=O` as the compound, how does the growth read?
A: The growth was -92.4% (active).

Q: With `Cc1ccc(-c2nc(C#N)c(S(=O)(=O)n3nc(C)cc3N)o2)cc1` as the compound, how does the growth read?
A: The growth was 57.7% (inactive).

Q: `O=C(NCCOCCOCCOCCNC(=O)c1cc2c(o1)C(=O)c1ccccc1C2=O)NC12CC3CC(CC(C3)C1)C2` was tested. Which growth did it give?
A: The growth was -33.8% (active).

Q: How did the growth turn out when `COC(=O)CNC(=O)c1ccc(NC(=O)c2[nH]c(C)c(Cl)c2Cl)c(O[C@H]2CCNC2)c1` was run?
A: Its growth is 112% (inactive).

Q: Which growth does the source give for `COc1ccc(-c2[nH]ncc2Nc2cc(OC)c(OC)c(OC)c2)cc1` here?
A: Its growth is 21.7% (inactive).
